Compound activity as filed in PubChem BioAssay.
The full list was thinned out, with hits kept by preference.
FECH inh: human FECH heme synthesis enzyme inhibition. P22830. purified FECH, Ni-mesoporphyrin absorbance 550 nm. calls only at 10 µM (by protocol). 20,000 compounds, 3.3% hits;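 active = enzyme reaction rate more than 3 SD below the solvent-only control wells on the same plate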;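 note: lower slope than DMSO wells means FECH inhibition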
Target sequence (P22830 whole entry, looked up): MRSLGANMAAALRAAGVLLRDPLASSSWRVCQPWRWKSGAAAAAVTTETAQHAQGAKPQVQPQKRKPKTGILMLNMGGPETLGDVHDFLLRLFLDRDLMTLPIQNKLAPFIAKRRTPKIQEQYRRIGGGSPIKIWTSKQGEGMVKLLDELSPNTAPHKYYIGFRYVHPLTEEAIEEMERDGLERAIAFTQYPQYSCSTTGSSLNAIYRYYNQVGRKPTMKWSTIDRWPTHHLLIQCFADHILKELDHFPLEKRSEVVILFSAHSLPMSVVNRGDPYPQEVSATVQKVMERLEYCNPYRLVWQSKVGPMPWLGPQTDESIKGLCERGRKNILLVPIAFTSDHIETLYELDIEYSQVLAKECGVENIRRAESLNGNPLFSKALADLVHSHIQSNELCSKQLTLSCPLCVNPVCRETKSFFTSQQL
Large screens that a line does not name were inactive.

COc1cccc(NC(=O)CN2CCCN(Cc3ccc(C)cc3)S2(=O)=O)c1	none
Cn1c(=O)c(C(=O)N2CCN(c3ncccn3)CC2)nc2ccccc21	none
Cc1ccc2oc(N3CCN(Cc4cc(C(C)C)no4)CC3)nc2c1	none
CCOc1ccc(-c2cc(C(=O)Nc3ccc(S(N)(=O)=O)cc3)no2)cc1	FECH inh active
CC(C)Cc1cc(C(=O)N(C)Cc2n[nH]c3c2CCCC3)n(C)n1	none
O=C(CSCc1nc(-c2ccccc2)no1)Nc1ccccc1	none
Cc1cccc(NCc2nc3nc4c(c(=O)n3[nH]2)CCC4)c1	FECH inh active
CC(C)Oc1cccc(-n2ccnc2)c1	none
O=c1c(Nc2ccccc2F)c(-c2ccc3c(c2)CCCC3)c1=O	FECH inh active
Cc1cccc(-c2nc3nc(CN4CCN(c5ccccc5)CC4)cc(=O)n3[nH]2)c1	none
CC(C)(C)c1ccc(S(=O)(=O)NCCn2c(C(F)(F)F)nc3cccnc32)cc1	none
CNC(=O)c1ccc(CNc2ncnc3sc(C)c(C)c23)o1	none
COc1ccc(NC(=O)CSc2cc(N3CCCCC3)ncn2)cc1	none
Cc1cccc(C(=O)N(Cc2nc3nc(C)cc(C)n3n2)c2cccc(Cl)c2)c1	none
Cc1ccc(S(=O)(=O)NCc2nc3cccnc3n2C)cc1Cl	none
O=C(c1csc(S(=O)(=O)N2CCN(c3ccc(F)cc3)CC2)c1)N1CCCC1	none
O=C(Nc1cccc(-c2ccn[nH]2)c1)c1ccc2c(c1)OCO2	none
CCOc1ccc2nc(N3CCCC(C(=O)NCCc4ccc(S(N)(=O)=O)cc4)C3)sc2c1 (configuration not stated)	none
COc1ccc(C)cc1S(=O)(=O)N1CCN(c2nc(C)cc(N3CCCCC3)n2)CC1	none
Cc1oc(-c2ccc(OC(C)C)cc2)nc1CSc1nc(-c2ccncc2)cc(=O)[nH]1	none
CCOc1ccccc1CN(CC)C(=O)c1cc(=O)[nH]c2ccc(F)cc12	none
CC(CCc1ccco1)n1cnc(-c2ccccc2)c1C1CC1 (configuration not stated)	none
Cc1cc(C)n(C(C)CNC(=O)C2(Oc3cccnc3C)CCNCC2)n1 (configuration not stated)	none
Cc1cc(N2CCCC2)nc(N2CCN(S(=O)(=O)c3ccc(Oc4ccccc4)cc3)CC2)n1	none
CCOc1ccc(S(=O)(=O)N2CCN(c3cc(-c4ccc(C)cc4)ncn3)CC2)cc1	none
O=C(CN1c2ccc(Br)cc2-c2ccccc2S1(=O)=O)NCc1ccccn1	FECH inh active
COc1cc(Nc2c(-c3ccc4c(c3)CCCC4)c(=O)c2=O)cc(OC)c1	none
O=C(NC1CC1)c1nc[nH]c1C(=O)NC1CCCCNC1=O (configuration not stated)	FECH inh active
CC(C)C1CN(C(=O)c2onc3ccccc23)CCCN1CC1CC1 (configuration not stated)	none
CCCc1cc(=O)n2[nH]c(CNc3cccc(Cl)c3C)nc2n1	FECH inh active
Cc1ccc(C)c(NS(=O)(=O)c2cc(C(=O)N3CCCC3)cs2)c1	FECH inh active
O=c1cc(CN2CCOCC2)nc2nc(NCc3ccccc3)[nH]n12	none
CCn1ncnc1CN1CCCN(Cc2ccc(F)cc2)C(C(C)C)C1 (configuration not stated)	none
Cc1ccc(CN2CCCN(CC(=O)Nc3cccc(Cl)c3)S2(=O)=O)cc1	none
COc1ccccc1NCc1cc(=O)n2[nH]c(-c3ccc(C(C)(C)C)cc3)nc2n1	none
O=c1cc(CN2CCOCC2)nc2nc(NCc3ccc(Cl)cc3)[nH]n12	none
Cc1ccc(C(=O)N(Cc2nc3nc(C)cc(C)n3n2)c2ccc(F)cc2)cc1	none
COc1ncccc1C1CC(=O)Nc2c1c(C)nn2C(C)C (configuration not stated)	none
CCCc1cc(=O)n2[nH]c(CNc3ccccc3C)nc2n1	FECH inh active
Cc1ccc(Nc2cc(C)nc(N3CCN(S(=O)(=O)c4cc(C(C)C)ccc4C)CC3)n2)cc1	none
Cc1ccccc1-c1nc2nc(CNc3ccccc3F)cc(=O)n2[nH]1	FECH inh active
CCCNC(=O)c1[nH]cnc1C(=O)NC1CCCCNC1=O (configuration not stated)	none
COc1ccc(CNc2nc3nc(CN4CCCCCC4)cc(=O)n3[nH]2)cc1	none
C=CCNc1ccccc1C(=O)N(Cc1ccc2c(c1)OCO2)C1CC1	none
CC1CCCN(CCCNC(=O)C2CCN(c3ccc(-c4cccs4)nn3)CC2)C1 (configuration not stated)	none
COc1c(C)cnc(Cn2c(=O)c3cnc(-c4ccc(C)cc4)nc3n(C)c2=O)c1C	none
Cc1ccccc1CNS(=O)(=O)c1cc(C(=O)N2CCCC2)cs1	none
O=C1CN(Cc2ccccc2)S(=O)(=O)c2ccccc2N1Cc1ccccc1F	FECH inh active
CCOc1ccc(CNC(=O)COc2nc(CC)nc3onc(-c4ccc(F)cc4)c23)cc1	none
CC(=O)c1ccc(NC(=O)CN2CCCN(Cc3cccc(C)c3)S2(=O)=O)cc1	none
Cc1cccc(NCc2nc3nc(C)c(Cc4ccc(Cl)cc4)c(=O)n3[nH]2)c1C	FECH inh active
COC(=O)C1CCN(S(=O)(=O)c2ccc(N3C(=O)CCS3(=O)=O)cc2)CC1	none
COc1ccccc1NC(=O)C1CCCN1S(=O)(=O)c1cc2c(cc1C)NC(=O)CO2 (configuration not stated)	none
O=C(CN1CCN(Cc2ccccc2)S1(=O)=O)Nc1cccc(Cl)c1	none
COc1ccc(CNc2nc3nc(CN4CCCC4)cc(=O)n3[nH]2)cc1	FECH inh active
O=C(c1ccccc1)N1CCC(NCc2cnn(Cc3ccccc3)c2)CC1	none
COc1cccc(OC)c1CNC(=O)C(C)n1cnc2ccccc21 (configuration not stated)	none
Cn1nc(C(=O)NCc2ccccc2)c2c1CCN(C(=O)C1CCCCC1)C2	none
NS(=O)(=O)c1ccc(NC(=O)c2noc3c2CCCC3)cc1	none
Cc1cc(NC(=O)c2ccc(C(C)(C)C)cc2)n(-c2ncnc3c2cnn3-c2ccc(F)cc2)n1	none
CC1CCN(c2nc(Nc3ccccc3)c3cnn(-c4ccccc4)c3n2)CC1	none
c1ccc(-n2cccc2CN(Cc2ccsc2)CC2CCCO2)nc1 (configuration not stated)	none
O=C(CSc1ccccc1)NCCn1c(-c2ccncc2)nc2cccnc21	none
O=C(Cc1ccncc1)N1CCc2[nH]nc(-c3cccc4ccccc34)c2C1	none
O=C(NCc1ccccc1)C1CCN(c2ncnc3c2nc2n3CCCCC2)CC1	none
CSc1ccc(CCNC(=O)CCn2cnc3onc(-c4cc(F)cc(F)c4)c3c2=O)cc1	none
CCCc1cc(Sc2ccc(NS(=O)(=O)c3ccc(C(C)(C)C)cc3)cc2)n2ncnc2n1	none
CCc1c(C)nc2ncnn2c1Sc1ccc(NC(=O)NCc2ccc(C)cc2)cc1	FECH inh active
Cc1cccc(NC(=O)Nc2c(C)nc3nc[nH]n3c2=O)c1	none
Cc1ccc(-c2noc(C3CCN(C(=O)CNC(=O)c4ccccc4)CC3)n2)cc1	none
CCCCC1CCC(C(=O)Nc2cc(C)nn2-c2ncnc3c2cnn3-c2ccc(C)cc2C)CC1 (configuration not stated)	none
CCOc1ccc(S(=O)(=O)N2CCN(c3nc(C)cc(N4CCCC4)n3)CC2)cc1	none
O=c1c2c(nc3nc(CNc4cccc(Cl)c4)[nH]n13)CCC2	FECH inh active
Cc1cc(C)c(S(=O)(=O)NCc2nc3cccnc3n2Cc2ccccc2)cc1C	none
NS(=O)(=O)c1ccc(CCNC(=O)Cc2csc(NC(=O)Nc3ccccc3)n2)cc1	none
Cc1cccc(CN2CCCN(CC(=O)Nc3ccc(F)c(Cl)c3)S2(=O)=O)c1	FECH inh active
